# Bioassay records (PubChem BioAssay)
# The sample as a whole holds a higher share of hits than the screen did.
# TDP1 cell CPT: growth inhibition of DT40 Tdp1-/-;hTDP1 cells with camptothecin (screen for TDP1 inhibitors). chicken DT40 Tdp1-/-;hTDP1 cells + 20 nM CPT, ATP luminescence, 48 h. Potency, µM (doses to about 46.2 µM), for inactives: top-dose activity change, negative = growth inhibition, hits mostly inhibitors. actives 12% (n = 420,000). AID 686979; note: potency is the fitted concentration of half-maximal effect; nearly all actives have a fitted effect of over 55% in size
#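 Cell growth measured by CellTiter-Glo luminescence after a minimum 48 h, 37 C compound exposure with 20 nM CPT in Tdp1-knockout DT40 cells stably expressing hTDP1, seeded 400/well; qHTS titration format.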
# HT1080 IDH1KD tx: toxicity to HT-1080 IDH1 knockdown cells (counter line). HT-1080 IDH1 knockdown viability, ATP luminescence, 48 h. Potency, µM (highest dose often 46.1 µM), without a hit: at the top dose activity, negative = toxicity, most hits filed as cytotoxic. actives 2% (n = 360,000);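 note: potency is the fitted concentration of half-maximal effect; 0% = DMSO wells and -100% = cell-free medium wells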
#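 IDH1KD HT-1080 cells, 750/well, RPMI + 5% FBS; compound pinned after 2 h settling; 48 h, 37 °C; CellTiter-Glo luminescence; % activity normalised to DMSO and no-cell wells; curves fitted, classed by r2 and efficacy.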
# HT1080-NT tox: kills 2HG-producing HT-1080-NT fibrosarcoma cells. HT-1080-NT fibrosarcoma viability, CellTiter-Glo ATP luminescence, 48 h. Potency, µM (titrated, usually from 46.1 µM), for the others: at the top dose activity, negative = less viability, most hits filed as cytotoxic. actives 1.6% (n = 360,000). AID 686970;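 note: NT is the 2HG producing partner of a matched IDH1 knockdown line; potency is the fitted concentration of half-maximal effect; 0% = DMSO-treated cells and -100% = media-only wells without cells; nearly all actives have a fitted effect of over 55% in size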
#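 Luminescent CellTiter-Glo readout after 48 hours of compound exposure at 37 degrees C defined viability of HT-1080-NT cells. Activity was normalized to DMSO wells and cell-free media wells; concentration-response curves were fitted and assigned curve classes.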
# IL1B secr inh: inhibitors of inflammasome signaling (IL-1 beta secretion). THP-1 LPS/ATP IL-1B secretion, AlphaLISA, 16 h; active compounds read low. activity change, % at 57.5 µM. actives 4.7% (n = 360,000). AID 743279; in the data active = activity change below about -50%; inconclusive = mostly about -30% to -49%
#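 Secreted IL-1B measured by AlphaLISA bead assay after 16 h compound exposure of THP-1 cells; compounds (final up to 57.5 uM) added 1 h before LPS (250 ng/mL) and ATP (1.25 mM) stimulation; lower signal means less secretion.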
# TDP1 cell noCPT: qHTS for Inhibitors of human tyrosyl-DNA phosphodiesterase 1 (TDP1): qHTS in cells in absence of CPT; AID 686978, 2013; actives 15% (n = 420,000); Potency, µM (top dose mostly 46.2 µM), inactives show at the top dose activity change, negative = growth inhibition, most hits filed as inhibitors; DT40 Tdp1-/- hTDP1 cells, no CPT, ATP luminescence, 48 h; note: potency is the fitted concentration of half-maximal effect; nearly all actives have a fitted effect of over 55% in size
#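 A cellular qHTS used chicken DT40 cells lacking endogenous Tdp1 but carrying stably transfected human TDP1. Compounds were applied without camptothecin, and cell growth kinetics were judged by ATP-dependent luminescence after ≥48 hr.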
# ALOX12 inh: blocks human arachidonate 12S-lipoxygenase | actives 1.1% (n = 580,000) | P18054 | purified 12hLO, xylenol orange hydroperoxide absorbance | Potency, µM (series often up to 108 µM), for inactives: at the top dose activity change, negative = inhibition, hits mostly inhibitors; note: potency is the fitted concentration of half-maximal effect
# Target sequence (P18054 whole entry, looked up): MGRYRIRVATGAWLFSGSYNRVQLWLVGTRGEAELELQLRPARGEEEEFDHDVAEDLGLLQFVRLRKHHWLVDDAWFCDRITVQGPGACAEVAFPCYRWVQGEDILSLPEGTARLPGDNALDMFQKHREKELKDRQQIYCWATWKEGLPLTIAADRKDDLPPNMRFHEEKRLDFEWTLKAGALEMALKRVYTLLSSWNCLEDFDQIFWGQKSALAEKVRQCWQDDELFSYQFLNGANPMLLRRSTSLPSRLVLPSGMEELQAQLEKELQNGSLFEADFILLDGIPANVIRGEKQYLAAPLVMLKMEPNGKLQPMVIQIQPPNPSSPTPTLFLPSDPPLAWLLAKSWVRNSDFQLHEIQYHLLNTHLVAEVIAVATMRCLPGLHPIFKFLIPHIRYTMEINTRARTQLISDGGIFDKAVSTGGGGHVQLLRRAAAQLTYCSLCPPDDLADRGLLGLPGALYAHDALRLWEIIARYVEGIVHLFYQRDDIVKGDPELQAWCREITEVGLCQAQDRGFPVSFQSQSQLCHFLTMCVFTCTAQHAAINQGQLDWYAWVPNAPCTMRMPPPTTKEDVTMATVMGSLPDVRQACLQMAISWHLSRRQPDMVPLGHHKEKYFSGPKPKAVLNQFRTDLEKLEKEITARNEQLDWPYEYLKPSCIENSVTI
#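 Purified human 12hLO at 150 nM in 25 mM Hepes, 0.01% Triton X-100, pH 7.0, preincubated 15 min at room temperature with compound. Reaction started with 40 uM arachidonic acid, 30 min at room temperature. Hydroperoxide measured by Fe-xylenol orange, 573/405 nm absorbance ratio.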
# * marks the source's active call; other numbers are inactive results; ? = inconclusive; . = no result given; [ ] = remark or other dose. Unless noted, calls come from the whole dose curve; as a rule, active = well fitted curve in the direction sought with a large enough effect; inconclusive = small, poorly fitted or top-dose-only effect, or another doubt; inactive = no such curve, though single readings can be large; an effect the other way counts as inactive or inconclusive. Unless noted, % is set by controls: 0 for no effect and ±100 for the full control effect.
SMILES,TDP1 cell CPT,HT1080 IDH1KD tx,HT1080-NT tox,IL1B secr inh,TDP1 cell noCPT,ALOX12 inh
CCCCOc1ccc(NC(=O)C(=O)NCCCn2ccnc2)cc1,?,9.7%,-1.2%,10.1,18.4µM*,17.0%
COc1cccc(NC(=O)Cn2nc(N3CCN(c4cccc(Cl)c4)CC3)ccc2=O)c1,.,.,.,.,.,-4.3%
CCN(CC)c1nc2ccccc2nc1C(=O)Nc1cc(C(=O)OC)cc(C(=O)OC)c1,.,.,.,.,.,5.5%
CCC(CC)NC(=O)/C=C/c1ccc(OC)cc1,.,.,.,.,.,-44.9%
COc1cc2c(cc1OC)-c1c(c(C(=O)NCCN3CCOCC3)nn1-c1ccccc1F)C2,.,.,.,.,.,-5.4%
Cc1cc(C)cc(NC(=O)CN2C(=O)CCc3cc(S(=O)(=O)N4CCCCC4)ccc32)c1,16.4µM*,.,.,.,?,-3.2%
COc1cc2ncnc(Nc3ccc4c(c3)OCO4)c2cc1OC,-23.8%,6.9%,16.8%,?,-1.4%,17.7%
Cc1ccc(-c2cnn(-c3ccccc3)c2N)cc1,?,-22.0%,-21.9%,0.0,10.3%,-2.2%
O=C(C1COc2ccccc2O1)N1CCc2nc3cc(-c4ccccc4)[nH]n3c(=O)c2C1 (stereo not given),.,.,.,.,.,5.4%
Cc1ccc(/C=C/C(=O)NCCc2ccccc2)o1,5.8µM*,-1.7%,-2.6%,-26.9,29.1µM*,?
Cn1cc(S(=O)(=O)N2CCCC(C(=O)Nc3ccn(Cc4c(F)cccc4Cl)n3)C2)cn1 (stereo not given),.,.,.,.,.,24.7%
CC(C)(C)NS(=O)(=O)c1ccccc1-c1nc(N)nc2c1CCC2,.,.,.,.,.,5.7%
COc1ccc(OC)c(NC2=NC3(CCCCC3)N=C(N)N2)c1,-2.0%,-21.6%,-14.6%,-11.3,-7.9%,4.9%
COc1ccc(-c2noc(Cn3c(=O)c4ccccc4n(CC(=O)Nc4cccc(C(F)(F)F)c4)c3=O)n2)cc1,?,.,.,.,16.4µM*,2.2%
O=C(CCc1nc(-c2ccncc2)no1)NCc1cccnc1-n1cncn1,.,.,.,.,.,-51.9%
COc1ccc(-c2cc(C(=O)Nc3ccc(S(=O)(=O)Nc4onc(C)c4C)cc3)c3ccccc3n2)cc1OC,8.5%,6.5%,-3.1%,9.5,-4.5%,?
CCOC(=O)N1CCN(C(=O)Cn2nc(C)n3nc(-c4ccc(CC)cc4)cc3c2=O)CC1,16.4µM*,-1.9%,-0.9%,12.5,20.6µM*,28.2%
Clc1ccc(COn2c(-c3ccccc3)nc3ccccc32)cc1,?,0.0%,-4.8%,?,23.1µM*,-5.6%
Fc1ccc(C[n+]2csc3ccccc32)cc1,1.03µM*,1.5%,7.0%,-115.2*,0.92µM*,?
CCOc1ccc(CC(=O)Nc2ccc(NC(=O)c3ccco3)cc2)cc1OCC,?,11.6µM*,-23.7%,?,-6.2%,-5.8%
CCN(CC(=O)Nc1ccc(NC(C)=O)cc1)C(=O)c1ccc(N(C)S(=O)(=O)c2ccc(C)cc2)cc1,25.9µM*,-14.3%,-19.8%,9.1,?,-10.0%
CCCC(=O)N1CCN(c2ccc(NC(=O)C(C)(C)C)cc2Cl)CC1,20.6µM*,-21.7%,-1.9%,0.5,?,-1.5%
COc1cc(Br)c(C(=O)c2nccc3cc(OC)c(OC)cc23)cc1OC,23.1µM*,-15.0%,?,9.9,18.4µM*,1.6%
CC(N)c1csc(Nc2ccc(S(C)(=O)=O)cc2)n1 (stereo not given),16.1%,-0.1%,6.9%,-3.3,-0.4%,-5.5%
Fc1ccc(-c2ccc(CNc3ncn[nH]3)o2)cc1Cl,.,.,.,.,.,6.9%
SMILES,TDP1 cell CPT,HT1080 IDH1KD tx,HT1080-NT tox,IL1B secr inh,TDP1 cell noCPT,ALOX12 inh
Cc1ccc(NC(=O)c2ccc3ccccc3n2)cc1C,.,.,.,.,.,-4.0%
O=[N+]([O-])c1ccccc1S(=O)(=O)n1nnc2ccccc21,-7.9%,2.2%,-1.9%,3.4,-25.2%,2.8%
CCc1nc2ccc(C(=O)Nc3cc(-c4ccccc4)ccc3OC)cn2c1N(C)Cc1ccc(Cl)cc1,18.4µM*,?,?,?,20.6µM*,-2.6%
Nc1nc2c(s1)CCc1c-2cnn1-c1ccccc1,14.6µM*,-12.0%,-7.6%,0.0,13µM*,.
COc1cc(C(=O)NC(=S)N(CCc2ccccc2)CCc2ccccc2)cc(OC)c1OC,23.1µM*,?,-7.5%,0.0,20.6µM*,?
CCOc1ccc(C(=O)Nc2ccc(N3CCN(C)CC3)cc2)cc1,4.0%,12.0%,12.2%,-4.7,-4.6%,?
CCC(=O)OC1(C(C)=O)CCC2C3CCC4=CC(=O)CCC4(C)C3CCC21C (stereo not given),-98.0%,-23.5%,-13.1%,-25.6,23.1µM*,1.4%
COc1ccc(OC)c(S(=O)(=O)NCc2ccc3c(c2)CCN3C(=O)c2cccc(C)c2)c1,2.59µM*,.,.,.,2.59µM*,-16.4%
COC(=O)c1ccc(OC)c(CN2C(=O)N(c3ccc(C(C)=O)cc3)S(=O)(=O)c3ccccc32)c1,14.6µM*,.,.,.,16.4µM*,-14.9%
Cc1ccccc1C(=O)NCc1ccco1,.,.,.,.,.,5.9%
COc1ccc(CC(=O)N2CC(CO)C3(CCNCC3)C2)cc1 (stereo not given),.,.,.,.,.,48.1%
O=C1NC[C@H](c2ccccc2)OC(=O)[C@H](Cc2ccc(F)cc2)CC/C=C/C[C@H]1CC(=O)N(CCO)Cc1ccccc1,25.9µM*,.,25.9µM*,?,?,?
COc1ccc(NCc2nnc(SCC(=O)NCc3ccccc3)n2-c2ccccc2OC)cc1,5.8%,2.7%,3.1%,6.6,-6.4%,352.2%
COCCN1C(=O)CC[C@]2(C(=O)NCc3ccccc3OC)CCCC[C@@H]12,.,.,.,.,.,51.3%
COc1cc(/C=C/CN2CCC(C(=O)NC(c3ccc(F)cc3)c3ccc4ccccc4n3)CC2)ccc1OC(C)=O (stereo not given),?,?,16.4µM*,-61.7*,14.6µM*,?
O=C(CCCN1C(=O)COc2ccc(C(=O)COc3cccc(Cl)c3)cc21)NCc1ccccc1,.,.,.,.,.,-14.9%
